Screening results from PubChem BioAssay.
Only a selection was taken, and hits are over-represented in it overall.
KDM5B inh: KDM5B demethylase inhibition. Q9UGL1. KDM5B demethylase, FDH-coupled NADH fluorescence (FDH is formaldehyde dehydrogenase). Potency, µM (top dose mostly 57.7 µM), usual class: inhibitors. 220,000 compounds, 2.6% hits; active means well fitted inhibition curve with a large enough effect; further: 0% is about no effect; nearly all actives have a fitted effect of over 70% in size
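qHTS format, multiple compound concentrations. Buffer 50 mM HEPES pH 7.5/0.01% Tween-20; 200 nM KDM5BΔAP final; 10 min compound preincubation; substrate-mix levels 12.5 µM peptide, 25 µM α-KG, 0.25 mM NAD⁺; 30 min RT; ΔRFU.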
* hit, by the source's call; i = inactive. Potency means the concentration at half of the fitted maximal effect.

SMILES	KDM5B inh
CCOc1ccccc1Oc1c(C)oc2cc(OS(C)(=O)=O)ccc2c1=O	i
CNC(=O)c1ccc2c(c1)NC(C)(COc1ccccc1)CO2 (centres undefined)	32µM*
COc1cccc(CNC(=O)c2c[nH]c3ncccc23)c1	i
C[S+](=O)([O-])c1ccc(-c2nc(C(=O)NCCc3ccc(Cl)cc3)n3ccccc23)cc1	89µM*
O=C(Nc1ccon1)c1cnc2n[nH]c(-c3ccccc3)c2n1	i
Cn1c(COc2cccc(C(F)(F)F)c2)nnc1SCc1c(F)cccc1Cl	i
COc1cc(F)ccc1-c1nc(-c2c(C)noc2C)cc2[nH]c(C)cc12	35µM*
CCN(CC)c1ccc(C(=O)NCc2nnc3cc(-c4nc(C)no4)ccn23)cc1	i
CC(=O)Nc1ccc(S(=O)(=O)Nc2cc3c(cc2SC2CCCCC2)n(C)c(=O)n3C)cc1	i
Cc1nc2c(c(-c3ccc(Cl)cc3)n1)CN([S+](=O)([O-])c1ccsc1)CC2	i
O=C(NCCc1ccc(Cl)cc1)c1nc(-c2ccc(Cl)cc2)c2ccccn12	25µM*
CCOCC1(C)COc2ccc(C(=O)NCc3cc(OC)cc(OC)c3)cc2N1 (centres undefined)	32µM*
NC(=O)[C@@H]1CN(C(=O)COc2ccccc2)C[C@H]1COc1ccccc1	i
CNC(=O)CCn1ncc2cc(OCc3ccccc3-c3ccc(F)cc3)ccc21	i
COc1ccc(CC(=O)N[C@H]2[C@H](O)[C@H](O)C[C@@H]2c2ccc(N3CCOCC3)nc2)cc1	32µM*
COc1cccc(CCNC(=O)c2c(C)noc2-c2cc(OC)c(OC)c(OC)c2)c1	28µM*
CN(C)c1cccc(-c2cnc(NC(=O)c3ccncc3)c3c2CCO3)c1	i
Cc1ccc(-c2nc(-c3nnn4c3COC(c3ccc(Cl)cc3)C4)no2)cc1 (centres undefined)	i
CCCC(=O)NCCc1cccc(F)c1	i
CCOC(=O)C1CCC(CNCc2c(Cl)cccc2Cl)CC1 (centres undefined)	i
CCn1c(=O)c2sccc2n(CC(=O)N(C)c2ccccc2)c1=O	i
O=[N+]([O-])c1cccc(/C=N/Nc2ccc(Cl)nn2)c1	i
c1ccc(O[C@H]2COCCN(Cc3cccc4c3OCO4)C2)cc1	i
N#Cc1ccc(S(=O)(=O)N2CCc3c(nc(-c4ccc(F)cc4)[nH]c3=O)C2)cc1	i
COc1ccc2cc(CNC(=O)c3cc4ccc(OC)cc4nc3C)ccc2c1	i
SMILES	KDM5B inh
COc1ccc2nc(Nc3ncc4c(n3)CC(C)CC4=O)nc(C)c2c1 (centres undefined)	i
O=C1CCN(C(=O)c2ccccc2)CCCC(C(=O)N2CCc3ccccc32)CCN1 (centres undefined)	i
Cc1c(-c2ccccc2)oc2c(C(=O)OCC(=O)NC3CCC(C)CC3)cccc2c1=O (centres undefined)	i
O=C(NC1CCNCC1)c1cc(C2CC2)nc2c1c(C1CCCN1)nn2-c1ccccc1 (centres undefined)	i
C=CCN(Cc1ccccc1OCC)C(=O)c1ccc(N(C)S(C)(=O)=O)cc1	i
Fc1ccc(OCc2nnc([C@H]3CCN(Cc4cccnc4)C3)o2)cc1	i
COC[C@@H]1CN(Cc2c(F)cccc2F)C[C@H]1C(=O)NC1CC1	i
COc1cccc(Oc2c(C)oc3cc(OCc4ccc(F)cc4)ccc3c2=O)c1	i
CN1CC(=O)N(c2ccccc2F)Cc2c(NCCc3ccc(Cl)cc3)ncnc21	25µM*
Cc1c(C(=O)CN2CCCCC2)c2ccccc2n1C	i
CCOc1ccc(-c2cc3c(=O)n(CC(=O)NCc4ccc(Cl)cc4)ccn3n2)cc1	i
CC(NC(=O)C1CCCc2ccccc21)c1cccc(Cl)c1 (centres undefined)	i
CCOc1cc2c(cn1)NCCN(Cc1ccc3[nH]ccc3c1)C2	28µM*
Cc1ccc(-c2noc(CN3CCCC3c3cccs3)n2)cc1 (centres undefined)	i
CCOc1cc2cc(C(=O)c3ccccc3O)cnc2cc1OCC	i
CN(C(=O)CCc1ccco1)C1CCCC1	i
COc1ccccc1CNC(=O)c1cc2n(n1)CC(c1ccc(Cl)cc1)OC2 (centres undefined)	i
Cc1ccccc1C(=O)/C=C/c1cc2ccccc2nc1N1CCOCC1	i
CNC(=O)[C@@H](Cc1ccccc1)N1CCC[C@H]1C(=O)NCCOC	i
Cc1nc(C2CC2)ncc1C(=O)N1CCN(C)C2(CCNC(=O)CC2)C1 (centres undefined)	i
Cc1nc(-c2ccc(F)cc2)n(CC(=O)Nc2cc(C(F)(F)F)ccc2Cl)c(=O)c1CCO	i
Cc1cccc(C(=O)NCc2nnc3cc(-c4nc(C5CC5)no4)ccn23)c1	i
Cn1ccc2c(C(=O)NCc3cccnc3)nc(-c3cccc(N4CCOCC4)c3)cc21	i
